This is a sample that favours compounds with a hit; in the whole collection about 2% have one here.
HGIII-sPLA2 inh – human group III sPLA2 inhibitors, primary screen, biochemical, QFRET, BODIPY PC-A2 liposome substrate | QFRET BODIPY PC-A2 liposome hydrolysis, fluorescence | AID 743126, 2013 | inhibition, % at 12.2 µM | Group 3 secretory phospholipase A2 (Homo sapiens), Q9NZ20 | actives 0.56% (n = 370,000);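 active = inhibition above mean plus 3 SD of compounds lying within the high and low control bounds, cut at about 19% in these data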;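 also: 0% = median of test compound wells and 100% = no enzyme DMSO wells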
ARNT-TACC3 inh – disruptors of ARNT/TACC3 protein interaction, primary screen, biochemical, AlphaScreen, single concentration; Transforming acidic coiled-coil-containing protein 3 (Homo sapiens), Q9Y6A5; AlphaScreen His-ARNT PAS-B/GST-TACC3 binding, luminescence; TACC3 fragment carries E629A point mutation; inhibition, % at 9.99 µM; actives 0.66% (n = 390,000);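 active = mean inhibition of replicates at least 50% and at least half of replicates each reaching 50%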;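 also: 0% = complete ARNT plus TACC3 wells and 100% = ARNT alone without TACC3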
Neddyl block – inhibitors of cullin neddylation, primary screen, biochemical, TR-FRET, uHTS, NAE and Ubc12 | inhibition, % at 25 µM | actives 0.58% (n = 360,000); in the data active = inhibition above about 36%
NadD inh – inhibitors of S. aureus NadD, primary screen, biochemical, colorimetric, uHTS; Nicotinate-nucleotide adenylyltransferase NadD (Staphylococcus aureus N315); purified NadD enzyme, colorimetric absorbance read-out; inhibition, % at 20 µM; actives 0.78% (n = 360,000); in the data active = inhibition above about 26%
DAGLB inhibitor – DAGLB lipase inhibitors, primary screen, biochemical, fluorescence, HTS; Diacylglycerol lipase-beta (Homo sapiens), Q8NCG7; HEK293T DAGLB membrane lysate, EnzChek fluorogenic substrate; inhibition, % at 5.17 µM; actives 0.059% (n = 340,000); in the data active = inhibition above about 34%;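 also: 0% = enzyme with vehicle and 100% = wells lacking enzyme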
Target sequence (Q8NCG7 whole entry, looked up): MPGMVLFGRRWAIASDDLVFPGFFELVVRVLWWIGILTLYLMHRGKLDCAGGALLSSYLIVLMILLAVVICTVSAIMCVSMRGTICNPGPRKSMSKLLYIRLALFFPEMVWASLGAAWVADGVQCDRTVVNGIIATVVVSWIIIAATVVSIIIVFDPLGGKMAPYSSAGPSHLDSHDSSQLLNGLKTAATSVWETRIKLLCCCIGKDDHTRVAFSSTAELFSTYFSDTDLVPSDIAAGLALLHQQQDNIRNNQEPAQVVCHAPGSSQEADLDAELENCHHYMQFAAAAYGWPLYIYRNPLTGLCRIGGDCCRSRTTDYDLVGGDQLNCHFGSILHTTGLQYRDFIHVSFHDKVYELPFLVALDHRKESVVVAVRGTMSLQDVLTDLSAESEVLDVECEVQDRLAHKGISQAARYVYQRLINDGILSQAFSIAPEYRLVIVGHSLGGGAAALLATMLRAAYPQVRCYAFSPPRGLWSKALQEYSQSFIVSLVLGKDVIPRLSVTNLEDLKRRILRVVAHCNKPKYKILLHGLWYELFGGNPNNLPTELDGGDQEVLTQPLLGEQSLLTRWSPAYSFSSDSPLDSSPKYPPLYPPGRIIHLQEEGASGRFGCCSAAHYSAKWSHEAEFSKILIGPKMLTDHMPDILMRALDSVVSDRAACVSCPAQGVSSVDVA
hGIII sPLA2 conf – human group III sPLA2 inhibitors, confirmation, biochemical, QFRET, triplicate. inhibition, % at 12.2 µM. shares compounds with HGIII-sPLA2 inh. recombinant hGIII-sPLA2, BODIPY PC-A2 QFRET fluorescence. actives 34% (n = 2,000);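 active = mean inhibition across triplicates above the hit cutoff set in the earlier primary screen, cut at about 19% in these data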;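 also: 0% = enzyme with DMSO and 100% = DMSO wells lacking enzyme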
BODIPY interf – 535nm fluorescence optical interference, confirmation, artefact control for HGIII-sPLA2 inhibitor project, biochemical, QFRET | shares compounds with HGIII-sPLA2 inh | BODIPY FL product fluorescence interference | inhibition, % at 12.2 µM | actives 8.5% (n = 2,000);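 active = average inhibition above the solvent-only control mean plus 3 SD, cut at about 6% in these data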;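 also: 0% = DMSO with substrate plus product and 100% = DMSO with substrate alone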
BODIPY interf DR – 535nm fluorescence optical interference, dose response, artefact control for HGIII-sPLA2 inhibitor project, biochemical, QFRET. shares compounds with HGIII-sPLA2 inh. BODIPY FL product fluorescence interference, cell-free. IC50, µM. 240 tested, under 10 active. AID 743455, 2014;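 active = IC50 at or below 10 µM; inactive = IC50 above 10 µM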
Numbers without * were called inactive.

C=CCn1c(-c2ccco2)n[nH]c1=S was read as HGIII-sPLA2 inh 21.1*, ARNT-TACC3 inh -6.2, Neddyl block 31.7, NadD inh 0.5, DAGLB inhibitor 2.0, hGIII sPLA2 conf 8.2 and BODIPY interf -4.3.
O=c1c2cc([N+](=O)[O-])cc([N+](=O)[O-])c2[nH]n1-c1ccccc1 was read as HGIII-sPLA2 inh 20.9*, ARNT-TACC3 inh 4.9, Neddyl block -98.0, NadD inh 1.8, DAGLB inhibitor 32.9, hGIII sPLA2 conf 26.8* and BODIPY interf 5.0.
COC(=O)c1cnc(Nc2nc(C(N)c3ccccc3Cl)cs2)nc1C(F)(F)F (configuration not stated) was read as HGIII-sPLA2 inh 12.5, Neddyl block -4.1 and NadD inh 3.0.
Screening Oc1ccccc1/C=N/NC(=S)NC1CC2C=CC1C2 (configuration not stated) returned HGIII-sPLA2 inh 27.0*, ARNT-TACC3 inh 63.7*, NadD inh 0.6, DAGLB inhibitor 5.7, hGIII sPLA2 conf 21.4* and BODIPY interf 6.2*.
For Cc1ccccc1/C=N/NC(=O)c1sccc1C the results were HGIII-sPLA2 inh 4.3, ARNT-TACC3 inh -4.7, Neddyl block 11.8, NadD inh 2.9 and DAGLB inhibitor 3.0.
O=C(Nc1nnc(-c2ccc(Cl)cc2)o1)c1ccc(N2C(=O)CCC2=O)cc1 was read as HGIII-sPLA2 inh 3.6, ARNT-TACC3 inh -23.5, Neddyl block 3.0, NadD inh 3.4 and DAGLB inhibitor 0.7.
Screening Cc1ccccc1NC(=O)c1c(C)cc(=O)oc1C returned HGIII-sPLA2 inh 22.7*, ARNT-TACC3 inh -6.7, Neddyl block 7.5, NadD inh -2.6, DAGLB inhibitor -3.7, hGIII sPLA2 conf -1.7 and BODIPY interf -5.6.
`CCCc1cn(CC[C@H]2CC[C@@H](NC(=O)CCN3CCCCC3)[C@@H](CO)O2)nn1` gave ARNT-TACC3 inh -7.4.
Screening CCCCCCCCN1C(=O)[C@@H](CC(=O)NCC23CC4CC(CC(C4)C2)C3)C[C@@]2(C(=O)OC)C1=C[C@H](C(C)(C)C)O[C@@H]2C returned HGIII-sPLA2 inh 20.6*, hGIII sPLA2 conf -17.5 and BODIPY interf -15.8.
Screening Cc1cccc(NC(=S)NCc2ccc3c(c2)cc(C)n3C)c1C returned HGIII-sPLA2 inh 19.8*, ARNT-TACC3 inh 3.8, Neddyl block -137.5, NadD inh 8.7, DAGLB inhibitor 10.3, hGIII sPLA2 conf 4.8 and BODIPY interf 1.0.
Cc1ccc(S(=O)(=O)N(C)C[C@@H]2OCCCC[C@@H](C)Oc3ccc(NS(C)(=O)=O)cc3C(=O)N([C@H](C)CO)C[C@H]2C)cc1 was read as ARNT-TACC3 inh -2.2.
`O=C(NNC(=S)Nc1ccc(Cl)c(Cl)c1)c1ccccn1` gave HGIII-sPLA2 inh 32.3*, ARNT-TACC3 inh 74.8*, Neddyl block 33.2, NadD inh 0.5, DAGLB inhibitor 17.8, hGIII sPLA2 conf 41.8* and BODIPY interf 6.5*.
O=C(C[C@@H]1C=C[C@@H](NC(=O)NC2CCCCC2)[C@@H](CO)O1)NCc1ccccc1 was read as ARNT-TACC3 inh -5.0.
For CN(C)C(=O)c1ccc(-c2cccc(-c3nc(C(=O)N(C)C)cc4c3[C@H](CCO)N([S@@](=O)C(C)(C)C)C4)c2)cc1 the results were ARNT-TACC3 inh -5.5.
For CCOC(=O)N1CCN(S(=O)(=O)c2ccc(F)c(C(=O)Nc3ccc(C(C)C)cc3)c2)CC1 the results were HGIII-sPLA2 inh 20.3*, ARNT-TACC3 inh -6.3, Neddyl block 0.3, NadD inh -3.2, DAGLB inhibitor -1.0, hGIII sPLA2 conf -18.8 and BODIPY interf -17.0.
`O=C(N[C@@H]1CC[C@H](CCNS(=O)(=O)c2ccc(F)cc2)O[C@H]1CO)c1cnccn1` gave ARNT-TACC3 inh -11.4.
C[C@H]1CN([C@@H](C)CO)C(=O)c2cc(-c3ccc(F)cc3)cnc2O[C@@H]1CN(C)C(=O)NC1CCCC1 was read as ARNT-TACC3 inh -10.4.
For Cc1ccc(C(=O)NC(=S)NNC(=O)c2ccccc2O)cc1 the results were HGIII-sPLA2 inh 31.8*, ARNT-TACC3 inh 2.2, Neddyl block -1.4, NadD inh 4.6, DAGLB inhibitor 7.9, hGIII sPLA2 conf 36.5*, BODIPY interf -0.6 and BODIPY interf DR >122.
`CC(C)N=C1NN=C(c2cccs2)C(CC(=O)O)S1` (configuration not stated) gave HGIII-sPLA2 inh 20.1*, ARNT-TACC3 inh 40.2, Neddyl block -7.0, NadD inh -3.9, DAGLB inhibitor -0.1, hGIII sPLA2 conf 0.5 and BODIPY interf -5.2.
For CCN(CC)C(=O)[C@H]1CC(CC(=O)NCc2ccc(OC)c(OC)c2)C(=O)N2CCc3c([nH]c4ccccc34)[C@]12C (some centres not stated) the results were HGIII-sPLA2 inh 4.1, ARNT-TACC3 inh 0.9, Neddyl block 0.7, NadD inh -4.6 and DAGLB inhibitor -1.4.
`N#CC1=C2N=C(N)c3ccccc3N2C2=C(C(=O)CCC2)C1c1ccccc1F` (configuration not stated) gave HGIII-sPLA2 inh -12.2, ARNT-TACC3 inh 11.8, Neddyl block -3.4, NadD inh 1.2 and DAGLB inhibitor 1.2.
Screening C[C@H]1CN([C@@H](C)CO)C(=O)c2cccc(NS(=O)(=O)c3ccc(F)cc3)c2O[C@H]1CN(C)C(=O)Nc1cccc2ccccc12 returned ARNT-TACC3 inh 2.8.
For Cc1cccc2cccnc12 the results were HGIII-sPLA2 inh -5.3, Neddyl block 2.2, NadD inh 0.1 and DAGLB inhibitor -0.9.
`O=C(C[C@@H]1C[C@@H]2c3cc(NC(=O)C4CCOCC4)ccc3O[C@@H]2[C@@H](CO)O1)NCc1ccccc1F` gave ARNT-TACC3 inh 4.3.
For Cc1cc(C)nc(SCc2cc(=O)c(OC(=O)c3ccc(Cl)c([N+](=O)[O-])c3)co2)n1 the results were HGIII-sPLA2 inh 21.7*, ARNT-TACC3 inh -1.0, Neddyl block -0.1, NadD inh -2.7, DAGLB inhibitor -5.0, hGIII sPLA2 conf -16.8 and BODIPY interf -11.4.
COC(=O)c1cnn(-c2ccc(Cl)cc2)c1/C=N/NC(N)=S was read as HGIII-sPLA2 inh 24.5*, ARNT-TACC3 inh 13.6, Neddyl block -20.0, NadD inh 3.3, DAGLB inhibitor 0.9, hGIII sPLA2 conf 6.8 and BODIPY interf -4.4.
